Data published in PubChem BioAssay (Tox21).
Unmarked numbers belong to inactive results. Inconclusive results are not listed. The source made the active and inactive calls. Calls follow the shape of the full dose curve.

target: Acetylcholinesterase (Homo sapiens) (UniProt P22303); assay: Acetylcholinesterase (AChE) small molecule antagonists: colormetric cell-based qHTS assay (AID 1347395); conditions: SH-SY5Y cells AChE activity, colorimetric (Ellman); series mostly up to 115 µM; activity, negative = inhibition: at the top concentration; also: nearly all actives have a fitted effect of over 30% in size
Procedure, shortened: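 Colorimetric readout: DTNB quantifies thiocholine from acetylthiocholine hydrolysed by endogenous AChE of SH-SY5Y cells (2,000/well, plated overnight). Compound pretreatment 30 min, substrate incubation 90 min, both 37 C.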
% is scaled to controls: 0 for no effect and ±100 for the full control effect.

Sequence of Acetylcholinesterase (Homo sapiens) (P22303 whole entry, looked up): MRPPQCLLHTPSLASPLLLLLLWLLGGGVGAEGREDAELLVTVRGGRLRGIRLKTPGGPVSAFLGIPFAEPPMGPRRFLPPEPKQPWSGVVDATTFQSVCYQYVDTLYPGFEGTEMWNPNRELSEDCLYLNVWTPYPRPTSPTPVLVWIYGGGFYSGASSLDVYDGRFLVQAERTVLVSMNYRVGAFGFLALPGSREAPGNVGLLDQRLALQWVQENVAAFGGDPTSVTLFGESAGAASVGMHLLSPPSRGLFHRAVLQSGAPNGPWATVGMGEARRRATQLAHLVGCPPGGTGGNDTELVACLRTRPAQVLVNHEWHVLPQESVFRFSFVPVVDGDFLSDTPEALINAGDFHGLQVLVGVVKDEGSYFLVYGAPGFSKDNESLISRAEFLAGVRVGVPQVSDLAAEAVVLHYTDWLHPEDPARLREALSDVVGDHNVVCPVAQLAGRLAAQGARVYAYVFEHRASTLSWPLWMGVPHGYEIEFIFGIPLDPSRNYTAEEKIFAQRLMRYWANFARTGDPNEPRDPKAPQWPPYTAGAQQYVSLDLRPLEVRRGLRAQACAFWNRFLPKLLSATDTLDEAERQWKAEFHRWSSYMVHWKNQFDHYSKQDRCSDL

Compound | activity, negative = inhibition | Potency | outcome
N[C@@H](CCC(=O)O)C(=O)O | 0.404% |  | 
CCCCSCCCC | -0.0931% |  | 
CCCCCCCCCCCCCCCCCC(=O)OCC(CC)CCCC (stereo not drawn) | -1.72% |  | 
CCOCCn1c(N2CCCN(C)CC2)nc2ccccc21 | -1.2% [at 52.9 µM] |  | 
CC1=C(/C=C/C(C)=C/C=C/C(C)=C/C(=O)O)C(C)(C)CCC1 |  | inactive | 
Cc1ccc(N=Nc2c(O)ccc3ccccc23)c(C)c1 | -3.68% [at 52.9 µM] |  | 
CCCCCCCCCCCCCCCCBr | 0.0868% [at 23.6 µM] |  | 
C=CC(=O)OCCOC1C2CCC1C1CC=CC12 (stereo not drawn) | 0.351% [at 23.6 µM] |  | 
CCC(C)C=O (stereo not drawn) |  | inactive | 
COc1ccc(OC)c(NC(=O)CC(C)=O)c1 | 2.88% |  | 
Nc1ccc(C(=O)N2CC3CC(CN(Cc4ccccc4)C3)C2)cc1 | 0.215% [at 52.9 µM] |  | 
CCCCN1CCCC[C@H]1C(=O)Nc1c(C)cccc1C | -0.925% [at 52.9 µM] |  | 
O=C(O)Cc1ccccc1Nc1c(Cl)cccc1Cl |  | inactive | 
C=CCOC(=O)CCCCCCCC | -3.17% |  | 
CCCCN(CCCC)C(=S)SSC(=S)N(CCCC)CCCC | -7.45% |  | 
C1CCCNCCC1 | 3.65% |  | 
O=C(Cl)c1ccccc1[N+](=O)[O-] | -0.405% |  | 
C#CCN[C@@H]1CCc2ccccc21 |  |  | inactive
CCc1cnc(C(=O)O)c(C(=O)O)c1 | 0.473% |  | 
C=C/C=C/C=C/CCCCC | 0.16% [at 23.6 µM] |  | 

Compound | activity, negative = inhibition | Potency | outcome
Cc1cccc2c1cc1ccc3cccc4ccc2c1c34 | -2.38% |  | 
CCC1CCC(CCC(=O)O)C1 (stereo not drawn) | -4.32% |  | 
CN(C)c1cc(NC(=O)CNC(C)(C)C)c(O)c2c1C[C@H]1C[C@H]3[C@H](N(C)C)C(=O)C(C(N)=O)=C(O)[C@@]3(O)C(=O)C1=C2O | -2.38% [at 52.9 µM] |  | 
CC(C)CCCCCCc1ccc(O)cc1 |  | inactive | 
CN1CCC(=C2c3ccccc3CCc3cccnc32)CC1 | -4.48% [at 52.9 µM] |  | 
O=[N+]([O-])c1ccc(F)cc1F | 2.36% |  | 
CCCCCCCCS | -1.43% |  | 
CC(=O)OCCC1CCCCC1 | 2.23% |  | 
Cc1ccccc1OCC(=O)O | -2.29% |  | 
C[C@H]1O[C@H](O[C@H]2[C@H](O)[C@@H](O)[C@@H](O[C@H]3[C@H](O)[C@@H](O)[C@H](O)O[C@@H]3CO)O[C@@H]2CO)[C@H](O)[C@@H](O)[C@@H]1N[C@H]1C=C(CO)[C@@H](O)[C@H](O)[C@H]1O | 1.63% [at 52.9 µM] |  | 
COCCCCCCCCOCCC[Si](C)(O[Si](C)(C)C)O[Si](C)(C)C | 0.421% |  | 
C=C[Si](C)(C)Cl | 1.82% [at 10.5 µM] |  | 
O=C(/C=C/c1ccc([N+](=O)[O-])cc1)c1ccccc1 | -2.68% |  | 
CC=C(Cl)Cl | 2.22% |  | 
CN1C(C(=O)Nc2ccccn2)=C(O)c2ccccc2S1(=O)=O |  | inactive | 
CCCCC(CC)COS(=O)(=O)O (stereo not drawn) | -1.31% |  | 
CN(C)c1cccc(O)c1 |  | inactive | 
C/C(=C(/OCCOc1ccc(Cl)cc1)c1ccc(Cl)cc1Cl)n1ccnc1 | 1.32% [at 52.9 µM] |  | 
CC(C)CCCCCOC(=O)CS | 2.47% |  | 

target: Acetylcholinesterase (Homo sapiens) (UniProt P22303); assay: Acetylcholinesterase (AChE) small molecule antagonists: enzyme-based qHTS assay (AID 1347397); conditions: Potency: AChE enzyme activity inhibition; outcome: AChE enzyme activity inhibition; series mostly up to 115 µM; activity change, negative = inhibition: at the top concentration; also: nearly all actives have a fitted effect of over 55% in size
Procedure, shortened: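 First, recombinant human AChE (50 mU/mL as dispensed) received test compound or DMSO. Second, plates stood 30 min at room temperature. Third, DTNB and acetylthiocholine were added, followed by 10 min at room temperature and colorimetric detection.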

Compound | activity change, negative = inhibition | Potency | outcome
N[C@@H](CCC(=O)O)C(=O)O | -0.199% |  | 
CCCCSCCCC | -0.51% |  | 
CCCCCCCCCCCCCCCCCC(=O)OCC(CC)CCCC (stereo not drawn) | 0.694% |  | 
CCOCCn1c(N2CCCN(C)CC2)nc2ccccc21 | 0.674% [at 53 µM] |  | 
CC1=C(/C=C/C(C)=C/C=C/C(C)=C/C(=O)O)C(C)(C)CCC1 |  | inactive | 
Cc1ccc(N=Nc2c(O)ccc3ccccc23)c(C)c1 | 2.79% [at 53 µM] |  | 
CCCCCCCCCCCCCCCCBr | 2.89% [at 23.6 µM] |  | 
C=CC(=O)OCCOC1C2CCC1C1CC=CC12 (stereo not drawn) | 0.411% [at 23.6 µM] |  | 
CCC(C)C=O (stereo not drawn) |  | inactive | 
COc1ccc(OC)c(NC(=O)CC(C)=O)c1 | -0.379% |  | 
Nc1ccc(C(=O)N2CC3CC(CN(Cc4ccccc4)C3)C2)cc1 | -0.405% [at 53 µM] |  | 
CCCCN1CCCC[C@H]1C(=O)Nc1c(C)cccc1C | -3.64% [at 53 µM] |  | 
O=C(O)Cc1ccccc1Nc1c(Cl)cccc1Cl |  | inactive | 
C=CCOC(=O)CCCCCCCC | -1.91% |  | 
CCCCN(CCCC)C(=S)SSC(=S)N(CCCC)CCCC | -26.8% |  | 
C1CCCNCCC1 | 2.98% |  | 
O=C(Cl)c1ccccc1[N+](=O)[O-] | -0.153% |  | 
C#CCN[C@@H]1CCc2ccccc21 |  |  | inactive
CCc1cnc(C(=O)O)c(C(=O)O)c1 | 1.51% |  | 
C=C/C=C/C=C/CCCCC | 0.676% [at 23.6 µM] |  | 

Compound | activity change, negative = inhibition | Potency | outcome
Cc1cccc2c1cc1ccc3cccc4ccc2c1c34 | -0.159% |  | 
CCC1CCC(CCC(=O)O)C1 (stereo not drawn) | -1.77% |  | 
CN(C)c1cc(NC(=O)CNC(C)(C)C)c(O)c2c1C[C@H]1C[C@H]3[C@H](N(C)C)C(=O)C(C(N)=O)=C(O)[C@@]3(O)C(=O)C1=C2O | 2.84% [at 53 µM] |  | 
CC(C)CCCCCCc1ccc(O)cc1 | -11.4% |  | 
CN1CCC(=C2c3ccccc3CCc3cccnc32)CC1 | -1.52% [at 53 µM] |  | 
O=[N+]([O-])c1ccc(F)cc1F | -0.253% |  | 
CCCCCCCCS | 0.98% |  | 
CC(=O)OCCC1CCCCC1 | -0.695% |  | 
Cc1ccccc1OCC(=O)O | 2.37% |  | 
C[C@H]1O[C@H](O[C@H]2[C@H](O)[C@@H](O)[C@@H](O[C@H]3[C@H](O)[C@@H](O)[C@H](O)O[C@@H]3CO)O[C@@H]2CO)[C@H](O)[C@@H](O)[C@@H]1N[C@H]1C=C(CO)[C@@H](O)[C@H](O)[C@H]1O | 0.892% [at 53 µM] |  | 
COCCCCCCCCOCCC[Si](C)(O[Si](C)(C)C)O[Si](C)(C)C | 1.35% |  | 
C=C[Si](C)(C)Cl | 0.136% [at 10.5 µM] |  | 
O=C(/C=C/c1ccc([N+](=O)[O-])cc1)c1ccccc1 | -0.0103% |  | 
CC=C(Cl)Cl | -1.34% |  | 
CN1C(C(=O)Nc2ccccn2)=C(O)c2ccccc2S1(=O)=O |  | inactive | 
CCCCC(CC)COS(=O)(=O)O (stereo not drawn) | -1.65% |  | 
CN(C)c1cccc(O)c1 |  | inactive | 
C/C(=C(/OCCOc1ccc(Cl)cc1)c1ccc(Cl)cc1Cl)n1ccnc1 | -2.96% [at 53 µM] |  | 
CC(C)CCCCCOC(=O)CS | -0.0037% |  | 
